PubChem BioAssay (EPA / NIEHS)
Inconclusive results are not listed. Active and inactive are the calls of the source. The calls were made as follows, unless noted: active = hit-call score of the fitted dose curve at least 0.9, where 1 is the maximum; inconclusive = response in the unintended direction; inactive = score below 0.9.

How the values were obtained:
[1] = target: human CYP4F12, CYP4F12 (gene 66002) (UniProt Q9HCS2); experiment: NVS_ADME_hCYP4F12: NovaScreen (NVS) CYP450-related Enzyme Activity (ADME) Assay for human CYP4F12 (AID 2283111)
In short: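 Cell-free fluorescence assay of recombinant human CYP4F12 activity on a specific substrate, read 0.5 h after dosing. Primary screen in duplicate at 10 uM, then concentration series for actives; loss of signal fitted against acetonitrile negative control.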

[2] = target: human AMP-activated Protein Kinase, alpha 1 (AMPKa1), PRKAA1 (gene 5562) (UniProt Q13131); experiment: NVS_ENZ_hAMPKa1: NovaScreen (NVS) Enzymatic Assay for human AMP-activated Protein Kinase, alpha 1 (AMPKa1) (AID 2283130)
In short: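 Recombinant human AMPKα1 activity was measured cell-free by fluorescent substrate conversion with electrophoretic mobility-shift separation, 1 h after dosing. Duplicate single-point screening was at 25 uM; actives (≥30% inhibition) were retested in concentration-response up to 50 uM.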

[3] = target: human Mitogen-Activated Protein Kinase 1 (MAPK 1), MAPK1 (gene 5594) (UniProt P28482); experiment: NVS_ENZ_hMAPK1: NovaScreen (NVS) Enzymatic Assay for human Mitogen-Activated Protein Kinase 1 (MAPK 1) (AID 2283175)
In short: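 Cell-free recombinant human MAPK1 enzymatic assay, fluorescence/electrophoretic mobility shift read at 1 h; loss of signal vs DMSO. Primary screen in duplicate at 25 uM; actives (e.g. ≥30% inhibition) run as concentration-response up to 50 uM.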

[4] = target: human MET Proto-Oncogene, Receptor Tyrosine Kinase (MET), MET (gene 4233) (UniProt P08581); experiment: NVS_ENZ_hMet: NovaScreen (NVS) Enzymatic Assay for human MET Proto-Oncogene, Receptor Tyrosine Kinase (MET) (AID 2283180)
In short: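 Cell-free MET kinase assay using recombinant protein and fluorescent substrate, with mobility-shift separation; read 1 h after dosing. Primary duplicate at 25 uM; actives in singleton concentration-response to 50 uM maximum. Signal loss versus DMSO.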

[5] = target: human Fibroblast Growth Factor Receptor 1 (FGFR1), FGFR1 (gene 2260) (UniProt P11362); experiment: NVS_ENZ_hFGFR1: NovaScreen (NVS) Enzymatic Assay for human Fibroblast Growth Factor Receptor 1 (FGFR1) (AID 2283159)
In short: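 Cell-free recombinant kinase with fluorescent substrate, product separated by electrophoretic mobility shift; read 1 hour after dosing, loss of signal relative to DMSO. Initial screen in duplicate at 25 uM, actives followed in concentration series.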

[6] = target: human p21 Activated Kinase 4 (PAK4), PAK4 (gene 10298) (UniProt O96013); experiment: NVS_ENZ_hPAK4: NovaScreen (NVS) Enzymatic Assay for human p21 Activated Kinase 4 (PAK4) (AID 2283189)
In short: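 Cell-free recombinant human PAK4 activity assay; fluorescent substrate and product separated by electrophoretic mobility shift, read 1 h after dosing. Initially tested in duplicate at 25 uM, relative to DMSO baseline.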

[7] = target: human Phosphatase and Tensin Homolog (PTEN), PTEN (gene 5728) (UniProt P60484); experiment: NVS_ENZ_hPTEN: NovaScreen (NVS) Enzymatic Assay for human Phosphatase and Tensin Homolog (PTEN) (AID 2283203)
In short: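 Cell-free recombinant human PTEN with fluorescent substrate; product separated by electrophoretic mobility shift and read by fluorescence 1 h after dosing. Primary screen in duplicate at 25 uM, actives followed in concentration series versus DMSO.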

[8] = target: human Tyrosine Protein Kinase Receptor Tie-2 (Tie2), TEK (gene 7010) (UniProt Q02763); experiment: NVS_ENZ_hTie2: NovaScreen (NVS) Enzymatic Assay for human Tyrosine Protein Kinase Receptor Tie-2 (Tie2) (AID 2283225)
In short: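 Recombinant human Tie2 kinase activity was read cell-free by fluorescence with electrophoretic mobility shift, 1 hour after dosing. The screen used 25 uM in duplicate, then concentration-response up to 50 uM. Signal loss was scored against DMSO.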

[9] = CCTE_Harrill_HTTr_Apoptosis_PRF_DMEM_12hr: (Pilot) CCTE's 12-hour Apoptosis Assessment for the High-Throughput Transcriptomics (HTTr) Platform, in MCF-7 cells cultured in phenol red-free DMEM + 10% charcoal-stripped fetal bovine serum, Harrill Lab (AID 2283985; active = hit-call score of the fitted dose curve at least 0.9, where 1 is the maximum; inactive = score below 0.9)
In short: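 MCF-7 cells in phenol red-free DMEM with 10% charcoal-stripped FBS, eight-point dilution series, 12 h exposure. Caspase-3/7 activation imaged by high content imaging with CellEvent Green reagent; bidirectional fit vs DMSO.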

[10] = target: rat Monoamine Oxidase, MAO-B, Peripheral (MAOBP), Maob (gene 25750) (UniProt P19643); experiment: NVS_ENZ_rMAOBP: NovaScreen (NVS) Enzymatic Assay for rat Monoamine Oxidase, MAO-B, Peripheral (MAOBP) (AID 2283242)
[11] = target: rat CYP1A2, Cyp1a2 (gene 24297) (UniProt P04799); experiment: NVS_ADME_rCYP1A2: NovaScreen (NVS) CYP450-related Enzyme Activity (ADME) Assay for rat CYP1A2 (AID 2283115)
In short: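 Cell-free recombinant rat enzyme with fluorogenic substrate, read by fluorescence intensity 1 hour after dosing. Loss of signal versus acetonitrile negative control; primary screen at 10 uM in duplicate, actives followed in concentration series.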

[12] = target: rat Acetylcholinesterase (AChE), Ache (gene 83817) (UniProt P37136); experiment: NVS_ENZ_rAChE: NovaScreen (NVS) Enzymatic Assay for rat Acetylcholinesterase (AChE) (AID 2283233)
In short: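 Rat brain membrane acetylcholinesterase activity measured colorimetrically 0.33 h after compound addition, loss of signal relative to DMSO. Primary screen in duplicate at 25 uM; actives re-run as concentration-response with 50 uM top concentration.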

[13] = target: Cytochrome P450 2C18 (Homo sapiens) (UniProt P33260); experiment: NVS_ADME_hCYP2C18: NovaScreen (NVS) CYP450-related Enzyme Activity (ADME) Assay for human CYP2C18 (AID 2283103; active = hit-call score of the fitted dose curve at least 0.9, where 1 is the maximum; inactive = score below 0.9)
In short: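 Cell-free recombinant human CYP2C18 with fluorogenic substrate; fluorescence intensity read 0.5 h after dosing. Single-point screen at 10 uM in duplicate, then concentration-response up to 20 uM; loss of signal fitted against acetonitrile baseline.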

[14] = target: rat CYP2C12, Cyp2c12 (gene 25011) (UniProt P11510); experiment: NVS_ADME_rCYP2C12: NovaScreen (NVS) CYP450-related Enzyme Activity (ADME) Assay for rat CYP2C12 (AID 2283119)
In short: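 Cell-free recombinant rat CYP2C12 activity read by fluorescence 0.5 h after dosing; loss of signal versus acetonitrile control. Primary screen in duplicate at 10 uM; actives then run in concentration-response format.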

[15] = target: rat CYP2D1, Cyp2d1 (gene 266684) (UniProt P10633); experiment: NVS_ADME_rCYP2D1: NovaScreen (NVS) CYP450-related Enzyme Activity (ADME) Assay for rat CYP2D1 (AID 2283122)
In short: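 Cell-free fluorescence enzyme-activity assay on extracted rat CYP2D1 protein, read 0.75 h after dosing. Primary screen in duplicate at 10 uM; qualifying chemicals then run in concentration-response to 20 uM max, loss-of-signal versus acetonitrile baseline.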

[16] = target: human Raf-1 Proto-Oncogene, serine/threonine Kinase (RAF1), RAF1 (gene 5894) (UniProt P04049); experiment: NVS_ENZ_hRAF1: NovaScreen (NVS) Enzymatic Assay for human Raf-1 Proto-Oncogene, serine/threonine Kinase (RAF1) (AID 2283216)
In short: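 Cell-free recombinant kinase with specific fluorescent substrate, product separated by electrophoretic mobility shift; read 1 h after dosing. Primary screen at 25 uM in duplicate; hits then run in concentration-response up to 50 uM, fitted as loss of signal versus DMSO.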

[17] = target: human Acetylcholinesterase (AChE), ACHE (gene 43) (UniProt P22303); experiment: NVS_ENZ_hAChE: NovaScreen (NVS) Enzymatic Assay for human Acetylcholinesterase (AChE) (AID 2283129)
In short: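 Cell-free colorimetric enzyme-activity assay; compounds read 0.33 hour after dosing, loss of signal vs DMSO baseline. Primary screen in duplicate at 25 uM single concentration, with active compounds retested in concentration series.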

[18] = target: rat Monoamine Oxidase, MAO-B, Central (MAOBC), Maob (gene 25750) (UniProt P19643); experiment: NVS_ENZ_rMAOBC: NovaScreen (NVS) Enzymatic Assay for rat Monoamine Oxidase, MAO-B, Central (MAOBC) (AID 2283238)
In short: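 Compounds were first tested in duplicate at 25 uM against MAO-B from rat brain tissue; those passing the inhibition threshold were retested in concentration series up to 50 uM. Radiodetection by scintillation counting at 1.17 h, analysed against DMSO baseline.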

[19] = system: rat Monoamine Oxidase, MAO-A, Central (MAOAC), gene 29253; experiment: NVS_ENZ_rMAOAC: NovaScreen (NVS) Enzymatic Assay for rat Monoamine Oxidase, MAO-A, Central (MAOAC) (AID 2283243);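 also: potency refers to inhibition seen as signal drop below DMSO baseline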
In short: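 Rat brain tissue extract used as enzyme source in a cell-free radiometric assay, read by scintillation counting 1.5 hours after dosing. Loss of signal relative to DMSO baseline scored; primary screen at 25 uM in duplicate, actives followed up in concentration series.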

human CYP4F12, CYP4F12 (gene 66002), sequence (Q9HCS2 whole entry, looked up): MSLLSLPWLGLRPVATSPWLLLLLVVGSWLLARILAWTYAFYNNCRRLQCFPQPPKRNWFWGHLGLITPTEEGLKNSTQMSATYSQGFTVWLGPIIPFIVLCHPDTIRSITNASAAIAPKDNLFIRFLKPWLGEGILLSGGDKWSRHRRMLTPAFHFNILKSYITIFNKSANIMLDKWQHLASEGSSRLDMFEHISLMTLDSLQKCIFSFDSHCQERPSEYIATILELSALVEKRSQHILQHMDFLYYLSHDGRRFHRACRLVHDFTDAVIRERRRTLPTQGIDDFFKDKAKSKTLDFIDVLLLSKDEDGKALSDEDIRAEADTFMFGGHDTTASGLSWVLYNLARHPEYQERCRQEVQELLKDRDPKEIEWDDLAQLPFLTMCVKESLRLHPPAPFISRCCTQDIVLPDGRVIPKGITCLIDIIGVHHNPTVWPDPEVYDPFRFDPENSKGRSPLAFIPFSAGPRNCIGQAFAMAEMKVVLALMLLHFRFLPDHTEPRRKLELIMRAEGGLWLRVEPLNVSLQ
rat Acetylcholinesterase (AChE), Ache (gene 83817), sequence (P37136 whole entry, looked up): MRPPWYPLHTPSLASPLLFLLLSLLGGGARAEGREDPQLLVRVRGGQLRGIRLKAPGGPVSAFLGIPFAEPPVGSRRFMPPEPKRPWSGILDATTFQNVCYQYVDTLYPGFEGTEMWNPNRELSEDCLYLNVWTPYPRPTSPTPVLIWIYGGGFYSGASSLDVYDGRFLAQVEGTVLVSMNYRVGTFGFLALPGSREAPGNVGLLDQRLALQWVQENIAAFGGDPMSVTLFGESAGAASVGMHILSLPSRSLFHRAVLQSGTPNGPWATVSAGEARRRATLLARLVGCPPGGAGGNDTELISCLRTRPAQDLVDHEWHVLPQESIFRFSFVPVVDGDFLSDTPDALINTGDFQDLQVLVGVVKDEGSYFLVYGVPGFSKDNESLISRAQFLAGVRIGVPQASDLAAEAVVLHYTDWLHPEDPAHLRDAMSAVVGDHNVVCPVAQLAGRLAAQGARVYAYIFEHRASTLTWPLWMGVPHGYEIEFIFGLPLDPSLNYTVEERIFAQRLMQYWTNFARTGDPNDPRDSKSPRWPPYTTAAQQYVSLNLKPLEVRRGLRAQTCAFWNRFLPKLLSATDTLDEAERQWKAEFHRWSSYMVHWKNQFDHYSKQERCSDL
rat CYP1A2, Cyp1a2 (gene 24297), sequence (P04799 whole entry, looked up): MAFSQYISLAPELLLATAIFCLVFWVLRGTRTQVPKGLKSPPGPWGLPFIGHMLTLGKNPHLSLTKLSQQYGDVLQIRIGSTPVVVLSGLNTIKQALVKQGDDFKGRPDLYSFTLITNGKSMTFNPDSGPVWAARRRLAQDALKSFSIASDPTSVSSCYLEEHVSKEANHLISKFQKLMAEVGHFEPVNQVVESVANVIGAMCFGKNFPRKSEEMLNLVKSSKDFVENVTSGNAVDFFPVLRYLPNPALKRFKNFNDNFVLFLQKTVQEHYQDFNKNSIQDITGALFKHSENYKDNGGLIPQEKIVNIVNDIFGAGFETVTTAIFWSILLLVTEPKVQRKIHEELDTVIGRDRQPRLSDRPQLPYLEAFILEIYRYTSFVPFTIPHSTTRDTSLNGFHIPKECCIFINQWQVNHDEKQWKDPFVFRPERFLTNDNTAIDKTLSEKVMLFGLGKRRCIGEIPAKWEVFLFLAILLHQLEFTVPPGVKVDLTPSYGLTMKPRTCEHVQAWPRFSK
human Fibroblast Growth Factor Receptor 1 (FGFR1), FGFR1 (gene 2260), sequence (P11362 whole entry, looked up): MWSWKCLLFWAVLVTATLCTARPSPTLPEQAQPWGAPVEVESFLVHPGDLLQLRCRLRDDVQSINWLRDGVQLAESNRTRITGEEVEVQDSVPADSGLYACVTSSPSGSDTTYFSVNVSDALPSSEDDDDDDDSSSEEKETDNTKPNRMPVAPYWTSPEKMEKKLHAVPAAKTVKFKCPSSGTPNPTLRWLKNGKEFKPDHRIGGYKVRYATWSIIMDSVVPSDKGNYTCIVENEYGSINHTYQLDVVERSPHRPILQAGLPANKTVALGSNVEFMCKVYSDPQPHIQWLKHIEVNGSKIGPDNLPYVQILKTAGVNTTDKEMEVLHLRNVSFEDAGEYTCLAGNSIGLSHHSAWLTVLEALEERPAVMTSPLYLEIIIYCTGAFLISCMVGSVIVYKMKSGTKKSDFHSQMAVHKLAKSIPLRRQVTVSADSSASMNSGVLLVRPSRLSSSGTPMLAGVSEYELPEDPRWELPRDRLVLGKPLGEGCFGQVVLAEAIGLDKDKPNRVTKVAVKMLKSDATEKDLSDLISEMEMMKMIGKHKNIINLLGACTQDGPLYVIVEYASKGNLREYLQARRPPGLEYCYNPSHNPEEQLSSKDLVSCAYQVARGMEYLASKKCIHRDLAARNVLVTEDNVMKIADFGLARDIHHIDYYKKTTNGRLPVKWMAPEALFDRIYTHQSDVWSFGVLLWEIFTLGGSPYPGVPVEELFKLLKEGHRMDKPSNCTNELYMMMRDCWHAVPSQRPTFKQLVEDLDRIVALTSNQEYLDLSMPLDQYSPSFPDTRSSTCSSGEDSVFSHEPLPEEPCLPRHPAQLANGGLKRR
human AMP-activated Protein Kinase, alpha 1 (AMPKa1), PRKAA1 (gene 5562), sequence (Q13131 whole entry, looked up): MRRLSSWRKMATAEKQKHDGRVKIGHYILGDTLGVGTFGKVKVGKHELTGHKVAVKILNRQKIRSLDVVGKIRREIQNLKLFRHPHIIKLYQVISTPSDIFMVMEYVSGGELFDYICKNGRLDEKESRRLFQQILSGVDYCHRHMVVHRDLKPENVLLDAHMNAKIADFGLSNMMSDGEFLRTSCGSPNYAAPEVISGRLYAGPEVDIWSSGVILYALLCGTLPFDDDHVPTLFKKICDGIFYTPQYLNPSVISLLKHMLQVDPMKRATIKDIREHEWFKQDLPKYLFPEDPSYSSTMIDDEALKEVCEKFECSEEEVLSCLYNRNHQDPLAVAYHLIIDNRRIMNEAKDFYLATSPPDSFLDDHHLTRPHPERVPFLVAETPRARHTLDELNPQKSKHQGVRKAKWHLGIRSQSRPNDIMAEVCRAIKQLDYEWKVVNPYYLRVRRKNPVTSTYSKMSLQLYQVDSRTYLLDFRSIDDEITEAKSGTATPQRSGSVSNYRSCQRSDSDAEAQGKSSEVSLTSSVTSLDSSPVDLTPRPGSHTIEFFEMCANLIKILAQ
Cytochrome P450 2C18 (Homo sapiens), sequence (P33260 whole entry, looked up): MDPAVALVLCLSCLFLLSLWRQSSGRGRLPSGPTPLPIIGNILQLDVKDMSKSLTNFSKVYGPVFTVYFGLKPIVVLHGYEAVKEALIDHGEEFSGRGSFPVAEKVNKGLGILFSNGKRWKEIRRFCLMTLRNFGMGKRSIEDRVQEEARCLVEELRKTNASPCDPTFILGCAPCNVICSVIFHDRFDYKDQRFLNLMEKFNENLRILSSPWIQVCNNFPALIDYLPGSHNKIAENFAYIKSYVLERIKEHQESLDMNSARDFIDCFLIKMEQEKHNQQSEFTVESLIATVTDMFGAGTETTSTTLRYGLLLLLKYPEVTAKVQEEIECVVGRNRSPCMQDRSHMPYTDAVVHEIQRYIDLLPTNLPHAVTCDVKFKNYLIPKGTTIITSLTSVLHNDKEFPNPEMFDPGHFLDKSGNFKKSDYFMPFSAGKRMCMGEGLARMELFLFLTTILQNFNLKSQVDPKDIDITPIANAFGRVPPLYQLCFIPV
rat Monoamine Oxidase, MAO-B, Central (MAOBC), Maob (gene 25750), sequence (P19643 whole entry, looked up): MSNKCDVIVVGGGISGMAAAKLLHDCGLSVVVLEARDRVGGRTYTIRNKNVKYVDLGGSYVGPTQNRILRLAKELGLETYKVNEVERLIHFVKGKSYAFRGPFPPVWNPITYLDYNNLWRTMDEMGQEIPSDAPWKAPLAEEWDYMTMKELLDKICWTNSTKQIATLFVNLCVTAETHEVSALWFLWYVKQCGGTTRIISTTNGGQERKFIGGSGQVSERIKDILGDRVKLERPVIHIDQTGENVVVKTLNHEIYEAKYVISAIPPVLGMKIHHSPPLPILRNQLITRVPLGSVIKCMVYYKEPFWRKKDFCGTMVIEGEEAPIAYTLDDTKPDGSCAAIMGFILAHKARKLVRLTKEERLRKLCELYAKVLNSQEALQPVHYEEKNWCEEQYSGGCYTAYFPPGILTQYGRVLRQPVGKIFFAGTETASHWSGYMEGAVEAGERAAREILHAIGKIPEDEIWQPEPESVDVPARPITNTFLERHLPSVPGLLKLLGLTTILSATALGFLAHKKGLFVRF
rat Monoamine Oxidase, MAO-B, Peripheral (MAOBP), Maob (gene 25750), sequence (P19643 whole entry, looked up): as above
human p21 Activated Kinase 4 (PAK4), PAK4 (gene 10298), sequence (O96013 whole entry, looked up): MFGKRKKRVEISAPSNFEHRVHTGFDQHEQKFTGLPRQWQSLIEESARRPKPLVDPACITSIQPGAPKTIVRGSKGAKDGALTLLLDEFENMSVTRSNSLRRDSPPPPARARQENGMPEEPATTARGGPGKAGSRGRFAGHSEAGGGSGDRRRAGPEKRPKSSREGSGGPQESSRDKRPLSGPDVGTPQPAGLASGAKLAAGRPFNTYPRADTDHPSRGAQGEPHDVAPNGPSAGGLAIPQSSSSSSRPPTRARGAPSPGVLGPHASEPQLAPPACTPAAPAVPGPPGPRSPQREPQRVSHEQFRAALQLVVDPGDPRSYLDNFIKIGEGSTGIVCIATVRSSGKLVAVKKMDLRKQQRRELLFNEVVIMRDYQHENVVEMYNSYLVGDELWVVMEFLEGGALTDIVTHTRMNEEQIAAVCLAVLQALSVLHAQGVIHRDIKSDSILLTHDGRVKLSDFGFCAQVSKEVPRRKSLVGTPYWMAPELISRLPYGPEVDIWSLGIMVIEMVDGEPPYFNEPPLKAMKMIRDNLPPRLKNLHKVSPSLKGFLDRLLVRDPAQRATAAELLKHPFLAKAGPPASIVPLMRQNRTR

## CCOC(N)=O
[1]
  outcome: inactive
[2]
  outcome: inactive
[3]
  outcome: inactive

## O=C1NC(=O)C(c2ccccc2)(c2ccccc2)N1
[1]
  outcome: inactive
[4]
  outcome: inactive

## CC[C@H](C)C(=O)O[C@H]1C[C@@H](C)C=C2C=C[C@H](C)[C@H](CC[C@@H]3C[C@@H](O)CC(=O)O3)[C@H]21
[1]
  outcome: inactive
[5]
  outcome: inactive
[6]
  outcome: inactive
[7]
  outcome: inactive
[8]
  outcome: inactive
[9]
  outcome: inactive

## COc1cccc([C@H](O)C2CCN(CCc3ccc(F)cc3)CC2)c1OC
[1]
  AC50: 0.441 µM (active)
[10]
  AC50: 12.5 µM (active)

## CNC(=O)[C@H]1O[C@@H](n2cnc3c(NCc4cc(Cl)ccc4OCc4cc(C)no4)ncnc32)[C@H](O)[C@@H]1N
[1]
  outcome: inactive
[2]
  outcome: inactive
[5]
  outcome: inactive

## O=C1OC2(c3cc(Br)c(O)c(Br)c3Oc3c2cc(Br)c(O)c3Br)c2c(Cl)c(Cl)c(Cl)c(Cl)c21
[11]
  outcome: inactive
[12]
  AC50: 2.75 µM (active)

## CC(C)(C)[C@@H](O)[C@@H](Cc1ccc(Cl)cc1)n1cncn1
[13]
  AC50: 5.35 µM (active)
[14]
  AC50: 5.82 µM (active)
[15]
  AC50: 5.84 µM (active)
[16]
  outcome: inactive

## CCOC(=O)C1=NOC(c2ccccc2)(c2ccccc2)C1
[11]
  outcome: inactive
[12]
  outcome: inactive

## CSC(=O)c1cccc2nnsc12
[13]
  AC50: 3.8 µM (active)
[11]
  outcome: inactive
[17]
  outcome: inactive
[12]
  AC50: 1.32 µM (active)
[18]
  AC50: 25 µM (active)
[19]
  AC50: 28.2 µM (active)
